The source made the active and inactive calls.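 How the source made its calls, unless noted: active means fluorescence slope after compound addition differing from the mean of all screened samples at 99.7% confidence, in either direction; inactive means the rest.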
What was measured:
[1] = inhibitors of TNFa-induced NFkB p65 translocation, primary screen, imaging, HUVEC, MLSMR starter and 10KST1 sets (AID 438;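 active means inhibition above 20% together with a positive visual image hit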;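 further: compound added about 3h40 before a 20 min TNFalpha stimulation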;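 on inhibition: signal is the nuclear over cytoplasmic p65 intensity ratio per well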); settings: HUVEC TNFa-induced p65 nuclear translocation; cell count: measured here: nuclei count (cytotoxicity indicator), at 2.08 µM; inhibition: at 2 µM, stronger effect = higher value, 0% TNFa-plus-vehicle, 100% no-TNFa wells
[2] = inhibitors of mutant huntingtin aggregation, primary screen, imaging, exon1htt(103Q)mCFP cells, high-content imaging (AID 483;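 active means visual image review flags a hit and inhibition of aggregation exceeds 20%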;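 further: compound exposure lasted 3 days before fixation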;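 on nuclei count: percent of the per-plate median nuclei count of sample wells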); settings: exon1htt(103Q)mCFP cell line, aggregate imaging, at 2 µM; inhibition of aggregation: stronger effect = higher value; nuclei count: measured here: cell count, toxicity
[3] = inhibitors of E-selectin induction by TNFa, primary screen, imaging, HUVEC, immunofluorescence, MLSMR starter and 10KST1 sets (AID 487;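 active means visually confirmed hit in the image check and inhibition above 20%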;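 on inhibition: signal is fraction of cell area covered by stained E-selectin grains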;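 on nuclei count: 100% = median nuclei count of all wells on the same plate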); settings: HUVEC TNFalpha-induced E-selectin immunofluorescence imaging, at 2 µM; inhibition: stronger effect = higher value; nuclei count: measured here: cell number, toxicity
[4] = molecular target: Voltage-gated potassium channel subunit beta-2 (Rattus norvegicus) (UniProt P62483); assay: KvBeta enzyme negative modulators, primary screen, biochemical, NADPH fluorescence (AID 622;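 active means fluorescence slope higher than the sample average by over 3 SD, cut at about -0.22 in these data, passing the limit was not always enough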;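 further: slope of raw intensity against log time taken from 70 to 1610 s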); settings: recombinant KvBeta, 4-cyanobenzaldehyde reduction, at 10 µM, stronger effect = higher value
Voltage-gated potassium channel subunit beta-2 (Rattus norvegicus), sequence (P62483 whole entry, looked up): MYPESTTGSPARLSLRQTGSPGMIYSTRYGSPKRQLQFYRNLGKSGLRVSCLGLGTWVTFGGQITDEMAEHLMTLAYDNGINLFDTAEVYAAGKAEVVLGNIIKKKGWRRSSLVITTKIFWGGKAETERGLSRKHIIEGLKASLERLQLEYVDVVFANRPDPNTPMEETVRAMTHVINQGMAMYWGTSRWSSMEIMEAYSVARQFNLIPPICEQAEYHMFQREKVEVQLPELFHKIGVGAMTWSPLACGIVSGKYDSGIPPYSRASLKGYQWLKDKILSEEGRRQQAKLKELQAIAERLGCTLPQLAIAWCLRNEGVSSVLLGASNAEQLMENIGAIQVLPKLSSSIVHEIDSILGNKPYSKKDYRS

[5] = molecular target: Voltage-gated potassium channel subunit beta-2 (Rattus norvegicus) (UniProt P62483); assay: KvBeta positive modulators, primary screen, biochemical, NADPH fluorescence (AID 623;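 active means NADPH fluorescence slope more negative than the mean of all samples by about 3 SD, 99.7% confidence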;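 further: fluorescence intensity change per second fitted from 20 to 320 s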); settings: Recombinant KvBeta, NADPH fluorescence decrease slope, 10 min; at 10 µM; stronger effect = lower value
[6] = molecular target: Alpha-2C adrenergic receptor (Homo sapiens) (UniProt P18825); assay: modulators of alpha2C/GIRK thallium flux, primary screen, cell-based, HEK293 alpha2C/GIRK1/2 (AID 624); settings: thallium flux BTC fluorescence, at 10 µM, actives lie on both sides;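 further: slope of fluorescence ratio to pre-addition baseline per second over 15 to 24 s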
Alpha-2C adrenergic receptor (Homo sapiens), sequence (P18825 whole entry, looked up): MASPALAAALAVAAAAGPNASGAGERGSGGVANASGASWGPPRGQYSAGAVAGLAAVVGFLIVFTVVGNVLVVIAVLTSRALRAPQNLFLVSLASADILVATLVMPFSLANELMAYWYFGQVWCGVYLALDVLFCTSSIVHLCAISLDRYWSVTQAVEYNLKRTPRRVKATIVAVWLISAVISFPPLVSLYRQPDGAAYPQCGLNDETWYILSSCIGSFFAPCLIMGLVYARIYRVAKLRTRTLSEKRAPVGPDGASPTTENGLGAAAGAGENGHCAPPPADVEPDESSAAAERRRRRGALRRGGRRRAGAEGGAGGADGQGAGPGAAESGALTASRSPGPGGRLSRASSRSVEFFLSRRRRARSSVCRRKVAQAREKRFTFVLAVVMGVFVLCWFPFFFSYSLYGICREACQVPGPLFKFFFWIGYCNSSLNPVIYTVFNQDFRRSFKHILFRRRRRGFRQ

[7] = inhibitors of Sendai virus-induced IRF3 signaling, primary screen, TLR/RLR signaling modifier project, cell-based, Sendai virus stimulus, luciferase, 10K MLSCN set (AID 602276;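 active means inhibition at or above 50% at 10 µM; inactive means inhibition below 50%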;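 further: firefly luciferase from ISG56 promoter only with Renilla not read in this screen; 0% = Sendai virus plus DMSO and 100% = medium plus DMSO without virus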); settings: HEK293 RL24 IRF3 luciferase reporter, at 10 µM, stronger effect = higher value
[8] = inhibitors of poly I:C-induced TLR3 signaling, primary screen, cell-based, poly I:C stimulus, luciferase, 10K MLSCN set (AID 602277;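 active means inhibition of the reporter signal at or above 50%; inactive means inhibition below 50%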); settings: HEK293-TLR3 RL24 IRF3 luciferase reporter, at 10 µM, stronger effect = higher value

SMILES | cell count [1] | inhibition [1] | inhibition of aggregation [2] | nuclei count [2] [%] | inhibition [3] | nuclei count [3] [%] | fluorescence slope [4] | NADPH fluorescence slope [5] | slope [6] | inhibition [7] | inhibition [8]
COc1ccc(-c2nc(CS(=O)CC(=O)NCc3ccccn3)c(C)o2)cc1 (stereo not drawn) | 518 | 1.9% (inactive) | -23.1% (inactive) | 104 | -25.4% (inactive) | 99.7 | -0.527 (inactive) | -1.1e-05 (inactive) | 0.00839 (inactive) | 44.5% (inactive) | 9.92% (inactive)
COC(=O)CNC(=O)COC(=O)c1cc(Cl)cc(Cl)c1N | 473 | 4.7% (inactive) | -2% (inactive) | 112 | -81.4% (inactive) | 123 | -0.41 (inactive) | 1.6e-05 (inactive) | 0.0054 (inactive) | -8.86% (inactive) | 3.33% (inactive)
COc1cc2c(cc1NCc1ccccn1)oc1ccccc12 | 304 | -1.5% (inactive) | 20.3% (inactive) | 66.4 | -27.9% (inactive) | 90.6 | -0.365 (inactive) | -4.6e-05 (inactive) | 0.00538 (inactive) | -24.8% (inactive) | -70.7% (inactive)
CC(=O)c1cccc(NC(=O)N2CCCc3ccccc32)c1 | 334 | 2% (inactive) | -9.8% (inactive) | 95.3 | -43.9% (inactive) | 120 | -0.622 (inactive) | 3.7e-06 (inactive) | 0.00357 (inactive) | 9.66% (inactive) | -1.85% (inactive)
Cc1ccc(Br)cc1S(=O)(=O)N1CCN(c2ccccc2)CC1 | 391 | -2.2% (inactive) | -16% (inactive) | 108 | -51.5% (inactive) | 129 | -0.463 (inactive) | -1.8e-05 (inactive) | 0.0036 (inactive) | 5.17% (inactive) | 31.3% (inactive)
CC(C)CCNC(=O)C(C)N(Cc1ccc(F)cc1)C(=O)c1ccc(CN2CCCCC2)o1 (stereo not drawn) | 327 | -11.2% (inactive) | 28.1% (active) | 75.3 | 2.1% (inactive) | 106 | -0.284 (inactive) | -6e-05 (inactive) | 0.00436 (inactive) | 7.35% (inactive) | 14% (inactive)
COc1ccc(N=c2scc(-c3ccc(S(=O)(=O)N4CCOCC4)cc3)n2CCCO)cc1 | 974 | -6.1% (inactive) | 23% (inactive) | 99.9 | -218% (inactive) | 136 | -0.319 (inactive) | -2.9e-05 (inactive) | 0.00558 (inactive) | 41.4% (inactive) | -19.4% (inactive)
Cc1cc(=O)n(C)c(=O)n1CCCCCN1CCCC1 | 655 | 2.2% (inactive) | -3.3% (inactive) | 106 | -52% (inactive) | 102 | -0.51 (inactive) | -1.1e-05 (inactive) | 0.00473 (inactive) | 19.1% (inactive) | 25.3% (inactive)
Cc1ccc(C(C)C)c(OCCn2c(=O)oc3ccccc32)c1 | 540 | -5.9% (inactive) | 0.7% (inactive) | 89.4 | -32.5% (inactive) | 77.7 | -0.416 (inactive) | 2.5e-05 (inactive) | 0.00298 (inactive) | -13.6% (inactive) | -27.2% (inactive)
CCN(Cc1cc2ccccc2[nH]c1=O)S(=O)(=O)c1ccccc1 | 642 | 7.5% (inactive) | 9.9% (inactive) | 104 | 38.9% (inactive) | 104 | -0.627 (inactive) | 1.2e-05 (inactive) | 0.00647 (inactive) | 12.2% (inactive) | 5.79% (inactive)
CC(C)(C)C(=O)NC1CCN(C(=O)N2CCCC2)CC1 | 685 | -6.3% (inactive) | -5.3% (inactive) | 107 | -36.6% (inactive) | 118 | -0.311 (inactive) | -3.2e-05 (inactive) | 0.00525 (inactive) | 12.1% (inactive) | 20.9% (inactive)
CSCCC(N=CC1=C(O)CC(C)(C)CC1=O)C(=O)O (stereo not drawn) | 405 | 1.8% (inactive) | -10.8% (inactive) | 104 | -0.2% (inactive) | 118 | -0.363 (inactive) | -4.2e-05 (inactive) | 0.00607 (inactive) | 15.3% (inactive) | 22.3% (inactive)
Cc1nc(N)[nH]c(=O)c1CCC(=O)OCC(C)C | 587 | -22.7% (inactive) | 5.9% (inactive) | 80 | -61.2% (inactive) | 97 | -0.507 (inactive) | -4.8e-06 (inactive) | 0.00627 (inactive) | 6.72% (inactive) | 32.1% (inactive)
O=C(NC1CCCc2ccccc21)C1CCN(c2nnc(-n3cccc3)s2)CC1 (stereo not drawn) | 686 | -6% (inactive) | -12.1% (inactive) | 116 | -65.3% (inactive) | 114 | -0.583 (inactive) | -3e-05 (inactive) | 0.00726 (inactive) | 7.01% (inactive) | 18.7% (inactive)
CCOC(=O)c1ccc(NC(=O)COc2ccc(-n3cnnn3)cc2)cc1 | 354 | -0.5% (inactive) | -2.9% (inactive) | 60.6 | 5% (inactive) | 102 | -0.405 (inactive) | -1.2e-05 (inactive) | 0.00538 (inactive) | 1.41% (inactive) | 11.4% (inactive)
O=C(c1ccco1)N1CCN(/C(=N/S(=O)(=O)c2cccs2)c2ccccc2Cl)CC1 | 852 | -5.6% (inactive) | 2.4% (inactive) | 103 | 33.2% (inactive) | 95.1 | -0.491 (inactive) | -5.1e-05 (inactive) | 0.00477 (inactive) | -2.11% (inactive) | 12.2% (inactive)
COc1cccc(-c2cc(C(=O)NCc3ccc(Cl)cc3)no2)c1 | 475 | -3.9% (inactive) | -3.3% (inactive) | 103 | 13.3% (inactive) | 95.6 | -0.474 (inactive) | 1.7e-05 (inactive) | 0.00826 (inactive) | 46% (inactive) | -11.6% (inactive)
Cc1ccc(-c2nc3cnccn3c2Nc2ccc3c(c2)OCO3)o1 | 913 | 2.3% (inactive) | 2.9% (inactive) | 130 | -109% (inactive) | 114 | -0.483 (inactive) | -6.6e-05 (inactive) | 0.00517 (inactive) | 5.62% (inactive) | 34.7% (inactive)
CC(C)C(c1nnnn1CC1CCCO1)N1CCN(Cc2ccc3c(c2)OCO3)CC1 (stereo not drawn) | 357 | 4.8% (inactive) | -10.8% (inactive) | 113 | -55.1% (inactive) | 110 | -0.521 (inactive) | -5.8e-05 (inactive) | 0.00548 (inactive) | 9.72% (inactive) | 12.5% (inactive)
COc1ccccc1OCC(=O)Nc1cccc(-c2nc3ccccc3o2)c1 | 468 | 0% (inactive) | 1% (inactive) | 61.8 | -65.1% (inactive) | 110 | -0.374 (inactive) | -1.4e-06 (inactive) | 0.00387 (inactive) | -0.911% (inactive) | -2.39% (inactive)
N#Cc1nc(-c2ccco2)oc1NCc1ccco1 | 658 | -9.1% (inactive) | -10.1% (inactive) | 120 | -12.2% (inactive) | 98.2 | -0.375 (inactive) | 5.2e-05 (inactive) | 0.00582 (inactive) | -2.68% (inactive) | -30.9% (inactive)
CCN(CC)S(=O)(=O)c1ccc(NC2c3ccccc3C(=O)N2CCN2CCOCC2)cc1 (stereo not drawn) | 534 | -12.6% (inactive) | 24.2% (inactive) | 95.3 | -147% (inactive) | 128 | -0.611 (inactive) | 1.3e-05 (inactive) | 0.00571 (inactive) | 4.22% (inactive) | 10.7% (inactive)
O=C(CN1C(=O)CC(c2ccco2)Sc2ccccc21)Nc1ccccc1F (stereo not drawn) | 551 | -2.9% (inactive) | -3.5% (inactive) | 111 | -28.3% (inactive) | 110 | -0.588 (inactive) | 1.9e-05 (inactive) | 0.00681 (inactive) | 12.5% (inactive) | 15.3% (inactive)
Cc1occc1-c1nnc(SCC(=O)c2ccc(F)cc2)n1Cc1ccco1 | 370 | 5% (inactive) | 21.2% (inactive) | 87.3 | -42.8% (inactive) | 107 | -0.393 (inactive) | 2e-06 (inactive) | 0.00656 (inactive) | 9.07% (inactive) | 12% (inactive)
O=C(COC(=O)c1ccccc1O)Nc1ccc(OC(F)F)cc1 | 674 | 5.1% (inactive) | -8.4% (inactive) | 103 | -64.8% (inactive) | 136 | -0.543 (inactive) | 7.7e-06 (inactive) | 0.00583 (inactive) | -13.8% (inactive) | -42.2% (inactive)
O=C1NC2(Nc3ccccc31)C(=O)Nc1ccccc12 (stereo not drawn) | 361 | -4.3% (inactive) | 6.1% (inactive) | 102 | -129% (inactive) | 106 | -0.355 (inactive) | -4.5e-06 (inactive) | 0.00484 (inactive) | 13.7% (inactive) | 37.4% (inactive)
CC(=O)Nc1ccc(S(=O)(=O)NCc2csc(-c3cccnc3)n2)cc1 | 356 | -10.2% (inactive) | -11.8% (inactive) | 108 | -19.2% (inactive) | 101 | -0.511 (inactive) | -3.4e-05 (inactive) | 0.00545 (inactive) | 9.95% (inactive) | 22.2% (inactive)
Cc1ccc(CNC(=O)C2CCCN(S(=O)(=O)c3cnc[nH]3)C2)cc1 (stereo not drawn) | 768 | -11% (inactive) | -30.5% (inactive) | 102 | -23.4% (inactive) | 92.7 | -0.538 (inactive) | -1.6e-05 (inactive) | 0.00735 (inactive) | -2.34% (inactive) | 15.9% (inactive)

Reference: PubChem BioAssay
